The results in this text go back to PubChem BioAssay (NCATS).

Several values for one entry are separate records, joined by “and”; a condition that tells them apart may be missing. Equal values may be shown once. Results filed as inconclusive are left out. Activity calls are given as the source filed them. The call rests on the fitted dose curve; in most records, active means well fitted cell-killing curve with a large enough effect; inconclusive means small, poorly fitted or top-dose-only effect; inactive means no such curve, though single readings can be large or run the other way.
Potency means the concentration at half of the fitted maximal effect.

The nature of the test: qHTS of pediatric cancer cell lines to identify multiple opportunities for drug repurposing: Primary screen for SK-N-MC cells (AID 1347093). The note with it: SK-N-MC viability, CellTiter-Glo luminescence, 48 h; series mostly up to 46 µM; activity change, negative = cytotoxic: at the top concentration. The source says: Drug repurposing or repositioning has been offered as a strategy for drug development in oncology programs. This approach has special potential for childhood cancers and other rare or orphan diseases, where the expected return on new drug development has been a disincentive to pharmaceuticals.
In this project we exploit the poly-pharmacology of drugs to discover new indications via phenotypic screening of a panel of 19 well-characterized cell lines derived from solid tumors seen in children and adolescents. The goal is to identify approved drugs with previously unrecognized anticancer properties that has the potential to reveal new mechanisms and biological processes involved in carcinogenesis or drug resistance. We employed a titration-based paradigm (quantitative high-throughput screening or qHTS), where all compounds were tested at multiple concentrations for their effect on cell viability. Concentration-response curves (CRCs) were derived directly from the primary screen, and both potency and efficacy values were used to identify compounds with robust bioactivity profiles. We screened the NIH Chemical Genomics Center (NCGC) Pharmaceutical Collection (NPC) and Mechanism Interrogation Plate (MIPE) small molecule collections of approved and investigational compounds against these cell lines; and measured metabolically active cells after 48 hours of compound treatment as a proxy for cell viability.
Assay Submitter: Nathalia J. Martinez, National Center for Advancing Translational Sciences, National Institutes of Health, Rockville, MD, USA; email: natalia.martinez@nih.gov
[1] Shen, M et al. Quantitative high-throughput phenotypic screening of pediatric cancer cell lines identifies multiple opportunities for drug repurposing. Oncotarget 2017 Dec 19;9(4):4758-4772. PMID 29435139.
The cells were obtained from University of North Carolina (UNC), Pediatric Preclinical Testing Program (PPT), and Coriell Institute (CI).
qHTS cell viability assay:
Cells were assayed in growth media at a density of 500-1,000 cells/well. Five microliters of cells were dispensed into 1,536-well, white, solid-bottom, TC-treated plates (Greiner Bio One) using a multidrop dispenser and incubated at 37 degrees C, 5% CO2, under a humidified atmosphere for 5 hours. Twenty-three nanoliters of compounds and controls (neutral control DMSO or positive control bortezomib at final concentration of 2.3 µM) were subsequently transferred by Kalypsys pintool. For primary screens, the MIPE collection was tested at 11-point dilutions (final concentrations range from 0.78 nM to 46 µM) and the NPC collection at 8-point dilutions (final concentrations range from 0.59nM to 46 µM). Compounds tested in follow-up screens were assayed at 11-point dilutions. Cells were incubated for 48 hours, followed by addition of 3 uL of CellTiter-Glo (Promega). After a 15 min incubation at room temperature, samples were analyzed for luminescence intensity using a ViewLux High-throughput CCD imager equipped with clear filters.
Background: Quantitative high-throughput screening tests each substance at several concentrations.
Regarding `OCCN(CCO)c1nc(N2CCCCC2)c2nc(N(CCO)CCO)nc(N3CCCCC3)c2n1`, the Potency is 23.5 µM (active).
As for `O=C(C1CCCCC1)N1CC(=O)N2CCc3ccccc3C2C1` (stereo not given), the “activity change, negative = cytotoxic” value is 12.5% (inactive).
As to `CC1(CN2CCC(n3c(=O)[nH]c4ccccc43)CC2)OCc2ccccc2-n2cccc21` (stereo not given), the Potency was 33.2 µM (active).
On the same count and under the same terms, the entry for `NCCCCCC(=O)O` is “inactive”.
For `CC(=O)OCC(CCn1cnc2cnc(N)nc21)COC(C)=O`, the Potency entry is “inactive”.
Same read-out and setting: for `CNCCCC12CCC(c3ccccc31)c1ccccc12` the value was 23.5 µM (active); for `O=C(c1ccc(OCCN2CCCCC2)cc1)c1c(-c2ccc(O)cc2)sc2cc(O)ccc12`, 18.8 µM (active).
`Cc1ccc(C(=O)Nc2ccc(S(=O)(=O)O)c3cc(S(=O)(=O)O)cc(S(=O)(=O)O)c23)cc1NC(=O)c1cccc(NC(=O)Nc2cccc(C(=O)Nc3cc(C(=O)Nc4ccc(S(=O)(=O)O)c5cc(S(=O)(=O)O)cc(S(=O)(=O)O)c45)ccc3C)c2)c1`: the “activity change, negative = cytotoxic” value is 6.89% (inactive).
Regarding `COc1cc2nc(N(C)CCCNC(=O)C3CCCO3)nc(N)c2cc1OC` (stereo not given), the Potency entry is “inactive”.
On to `NC(CO)C(=O)NNCc1ccc(O)c(O)c1O` (stereo not given), for which the “activity change, negative = cytotoxic” value is -6.76% (inactive).
In the case of `CS(=O)(=O)CCNCc1ccc(-c2ccc3ncnc(Nc4ccc(OCc5cccc(F)c5)c(Cl)c4)c3c2)o1`, the Potency was 93.5 nM (active) and 11.9 µM (active).
`COc1ccccc1N1CCN(CC(O)COc2cccc3ccccc23)CC1` (stereo not given): the “activity change, negative = cytotoxic” value was 30.6% (inactive).
Take `CC#C[C@]1(O)CC[C@H]2[C@@H]3CCC4=CC(=O)CCC4=C3[C@@H](c3ccc(N(C)C)cc3)C[C@@]21C`: the Potency was 0.118 µM (active).
Still for that read-out and setting: for `COc1ccc(C2CNC(=O)C2)cc1OC1CCCC1` (stereo not given) the value was “inactive”; for `N[C@@H](Cc1c[nH]c2ccc(O)cc12)C(=O)O`, “inactive”.
Regarding `CC1COc2c(N3CCN(C)CC3)c(F)cc3c(=O)c(C(=O)O)cn1c23` (stereo not given), the “activity change, negative = cytotoxic” value was 66.2% (inactive).
For `O=c1c(-c2ccc(O)cc2)coc2cc(O)cc(O)c12`, the “activity change, negative = cytotoxic” value is -16.4% (inactive).
With `CN1CCN2c3ccccc3Cc3ccccc3C2C1` (stereo not given), the Potency entry was “inactive”.
With `OCCN1CCN(CCCN2c3ccccc3Sc3ccc(C(F)(F)F)cc32)CC1`, the Potency was 2.09 µM (active).
Still for that read-out and setting: the figure for `CC[C@@]1(O)C(=O)OCc2c1cc1n(c2=O)Cc2cc3c(CN(C)C)c(O)ccc3nc2-1` is 6.7 nM (active) and 23.5 nM (active); for `COC(=O)Nc1nc2ccc(C(=O)c3cccs3)cc2[nH]1` it is 4.7 nM (active) and 94.4 nM (active); for `COc1cc2nc(N3CCN(C(=O)C4COc5ccccc5O4)CC3)nc(N)c2cc1OC` (stereo not given) it is 29.6 µM (active).
On the same count and under the same terms, the figure for `COc1ccc2c(c1)c(CC(=O)O)c(C)n2C(=O)c1ccc(Cl)cc1` is 29.6 µM (active).
With `O=C1Cc2cc(CCN3CCN(c4nsc5ccccc45)CC3)c(Cl)cc2N1`, the “activity change, negative = cytotoxic” value was -36.7% (inactive).
Same read-out and setting: for `Cn1ccc2cc3c(cc21)CCN3C(=O)Nc1cccnc1` the value was -15.9% [at 16.1 µM] (inactive).
Regarding `Cn1c(=O)c2c(ncn2C)n(C)c1=O`, the Potency entry was “inactive”.
In the case of `CCOC(=O)C(C)(C)Oc1ccc(Cl)cc1`, the Potency entry was “inactive”.
As for `CN1CCC(=C2c3ccccc3CC(=O)c3sccc32)CC1`, the Potency was 6.62 µM (active).
With `O=c1c(O)c(-c2ccc(O)c(O)c2)oc2cc(O)cc(O)c12`, the Potency is 8.33 µM (active).
For `C[C@](N)(Cc1ccc(O)c(O)c1)C(=O)O`, the “activity change, negative = cytotoxic” value was -24.7% (inactive).
As for `Fc1ccc([C@@H]2CCNC[C@H]2COc2ccc3c(c2)OCO3)cc1`, the Potency entry is “inactive”.
As for `NS(=O)(=O)c1cc2c(cc1Cl)NCNS2(=O)=O`, the Potency result was “inactive”.
Still for that read-out and setting: for `CCC1(C)CC(=O)NC1=O` (stereo not given) the value was “inactive”.
Turning to `CCOC(=O)Nc1ccc(NCc2ccc(F)cc2)nc1N`, the “activity change, negative = cytotoxic” value is -25.2% (inactive).
`COc1nc(C)nc(Cl)c1NC1=NCCN1`: the Potency result was “inactive”.
In the case of `NCCS(=O)(=O)O`, the Potency entry is “inactive”.
For the compound `Cc1ccccc1N1C(=O)c2cc(S(N)(=O)=O)c(Cl)cc2NC1C` (stereo not given), the Potency entry is “inactive”.
Still for that read-out and setting: for `CCN1CCCC1CNC(=O)c1cc(S(=O)(=O)CC)c(N)cc1OC` (stereo not given) the value was “inactive”.
In the case of `O=C(CCCN1CCC(O)(c2ccc(Cl)cc2)CC1)c1ccc(F)cc1`, the “activity change, negative = cytotoxic” value was -48.3% (inactive).
With `Clc1ccc2c(c1)C(N1CCNCC1)=Nc1ccccc1O2`, the “activity change, negative = cytotoxic” value was -14.5% (inactive).
